Assay outcomes as filed in PubChem BioAssay.
In the library only some 8.1% were active in any assay of this set; here they are far more common.
Sfp PPTase inh: qHTS Assay for Inhibitors of Bacillus subtilis Sfp phosphopantetheinyl transferase (PPTase); 4'-phosphopantetheinyl transferase ffp (Bacillus subtilis), Q9F4F7; Biochemical Sfp PPTase activity, qHTS; Potency, µM, for inactives: largest response in the series, negative = inhibition, actives largely listed as inhibitors; 310,000 compounds, 3.5% hits; AID 1490, 2009;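 note: the enzyme is Sfp with the accession as filed and its product quenches rhodamine fluorescence; 0% = enzyme reaction without inhibitor and -100% = no enzyme wells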
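Compounds were incubated with enzyme (final 15 nM) for 15 min at room temperature before substrate addition started the reaction. Fluorescence at 525 nm excitation, 598 nm emission was recorded immediately and after 30 minutes.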
Epigenetic derep: Quantitative High-Throughput Screen for Regulators of Epigenetic Control | murine LDR cells, GFP reporter derepression, 30 h | Potency, µM (series often up to 53.9 µM), without a hit: top-dose GFP activation, actives largely listed as activators | 280,000 compounds, 0.2% hits | AID 1865, 2009; note: % of control where 0% means no effect; nearly all actives have a fitted effect of over 60% in size
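Reporter derepression read as number of fluorescent GFP-positive objects, 20-120 um in size, counted by laser-scanning cytometer. Mouse LDR line with an epigenetically silenced CMV-GFP locus; compound incubation 30 h, 37 C.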
VP16 counter: VP16 counterscreen qHTS for inhibitors of ROR gamma transcriptional activity; Drosophila S2 Gal4-VP16 UAS-luciferase, luminescence, 20 h; Potency, µM (titrated, usually from 53.6 µM), inactives show top-dose activity, negative = inhibition, actives largely listed as inhibitors; 310,000 compounds, 3.5% hits; AID 2546, 2010;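 note: Gal4-VP16 expression switched on by copper sulfate through the metallothionein promoter; % is set by controls: 0 for no effect and ±100 for the full control effect; nearly all actives have a fitted effect of over 50% in size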
PINK1 modulator: A Quantitative High throughput Screen to Identify Chemical Modulators of PINK1 Expression. 410,000 compounds, 0.2% hits. AID 624263, 2012. Potency, µM (doses to about 76.6 µM), without a hit: top-dose activation (PINK1 increase), most hits filed as activators. PINK1 immunofluorescence, high-content cytometry, 24 h; active = well fitted activation curve with a large enough effect; inconclusive = small, poorly fitted or top-dose-only effect; cell line not stated here; note: % of control where 0% means no effect; nearly all actives have a fitted effect of over 65% in size
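Cells are seeded, rested 12 hours, then given compound at five concentrations or DMSO for 24 hours. After fixation, blocking and antibody staining, PINK1 amount and mitochondrial localization are scored; CCCP serves as control.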
RORgamma inh: qHTS for inhibitors of ROR gamma transcriptional activity; Drosophila S2 Gal4-RORgamma UAS-luciferase reporter, 20 h; Nuclear receptor ROR-gamma (Mus musculus), P51450; Potency, µM (series often up to 53.6 µM), for the others: top-dose activity change, negative = inhibition, usual class: inhibitors; 310,000 compounds, 5.4% hits; note: % is set by controls: 0 for no effect and ±100 for the full control effect; nearly all actives have a fitted effect of over 60% in size
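Using a luciferase readout, inhibitors were identified by reduced reporter activity in Drosophila cells coexpressing a copper-inducible Gal4–ROR gamma fusion and UAS-driven Photinus luciferase, incubated 20 hr after 700 uM copper sulfate.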
ClpP mod: qHTS Assay for Activators of ClpP; purified B. subtilis ClpP, FRET peptide cleavage, 20 min; Potency, µM (highest dose often 57.5 µM), without a hit: top-dose activity change, negative = active; 340,000 compounds, 1.9% hits; AID 651965, 2013; active = well fitted falling curve with a large enough effect; inconclusive = small, poorly fitted or top-dose-only effect; inactive = no such curve, though single readings can be large or run the other way; note: the source files actives as falling curves though it sought activators and does not explain the sign; nearly all actives have a fitted effect of over 65% in size
Target sequence (P80244 whole entry, looked up): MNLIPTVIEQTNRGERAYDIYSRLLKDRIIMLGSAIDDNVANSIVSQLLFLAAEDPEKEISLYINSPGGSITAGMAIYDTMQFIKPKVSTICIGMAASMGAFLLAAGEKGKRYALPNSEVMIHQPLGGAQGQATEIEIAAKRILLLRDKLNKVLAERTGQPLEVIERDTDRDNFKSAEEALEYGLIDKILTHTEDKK
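Buffer: 100 mM Tris/HCl pH8, 100 mM KCl, 0.05% low protease BSA, 2.5% glycerol, 0.01% Tween-20. ClpP 10 microg/mL final; 20 min RT; delta FRET normalized to ADEP and DMSO controls.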
Active calls of the source: *; [ ] = dose if it differs, or a comment. Unless noted, calls come from the whole dose curve; as a rule, active = well fitted curve in the direction sought with a large enough effect; inconclusive = small, poorly fitted or top-dose-only effect, or another doubt; inactive = no such curve, though single readings can be large; an effect the other way counts as inactive or inconclusive. Potency is the fitted concentration of half-maximal effect.

`O=P(c1ccccc1)(c1ccccc1)C(O)c1ccccn1` (stereo not drawn) gave Sfp PPTase inh 79.4µM*, Epigenetic derep 2.0%, VP16 counter -1.1%, PINK1 modulator 1.8%, RORgamma inh 0.1% and ClpP mod -0.9%.
COc1ccccc1N1CCN(/N=C/c2cccc(O)c2)CC1 was read as Sfp PPTase inh 11.8%, Epigenetic derep 0.5%, VP16 counter -0.9%, PINK1 modulator -0.5%, RORgamma inh 2.4% and ClpP mod 0.1%.
For COc1ccccc1C(=O)N[C@@H]1c2ccccc2C2(CCN(Cc3c(O)cccc3OC)CC2)[C@H]1O the results were PINK1 modulator 0.3%.
For CCOc1cc(C(=S)N2CCCC2)ccc1OCc1ccccc1 the results were Sfp PPTase inh 14.9%, VP16 counter inconclusive, PINK1 modulator 0.0%, RORgamma inh inconclusive and ClpP mod -2.0%.
`CCc1ccc(NC(=O)C2=C(C)C(=O)OC23CCCCC3)cc1` gave Epigenetic derep 1.1%, PINK1 modulator 0.9% and ClpP mod 1.1%.
CC(C)(C)c1ccc(OCc2ccc(C(=O)N/N=C/c3ccc([N+](=O)[O-])cc3)o2)cc1 was read as Sfp PPTase inh 19.7%, Epigenetic derep 2.2%, VP16 counter 10µM*, PINK1 modulator 1.8%, RORgamma inh inconclusive and ClpP mod -0.4%.
Screening O=C1CC[C@@H](CN(Cc2cccnc2)C2CCN(c3ccc(NC(=O)c4cnccn4)cc3)CC2)N1 returned PINK1 modulator 0.5%.
For CCC1=NN(C(=O)c2ccc(Br)cc2)C(O)(c2ccc(C)cc2)C1 (stereo not drawn) the results were Sfp PPTase inh 15.4%, Epigenetic derep 0.0%, VP16 counter 11.2µM*, PINK1 modulator 12.7%, RORgamma inh 12.6µM* and ClpP mod 2.3%.
For CCc1ccc2c(c1)-c1ccccc1S(=O)(=O)N2CC(=O)N1CCC(C)CC1 the results were Epigenetic derep -3.2%, PINK1 modulator -0.8% and ClpP mod 0.8%.
Screening CC(C)=CCC/C(C)=C/CO/N=C1/C[C@@H](O)[C@@H](O)[C@@H]2[C@@H]3C(=O)N(C[C@@H]4CCCO4)C(=O)[C@H]3CC[C@H]12 returned Sfp PPTase inh -25.5%, Epigenetic derep 0.0%[10.1 µM], VP16 counter -23.4%[10 µM] and RORgamma inh 5.2%[10 µM].
Screening CCC(C)c1ccc(C(C)NC(=S)NCc2ccc(F)cc2)cc1 (stereo not drawn) returned Sfp PPTase inh 24.4%, VP16 counter 5.01µM*, PINK1 modulator inconclusive, RORgamma inh 2.82µM* and ClpP mod -4.2%.
Screening COc1ccc(NC(=S)NC(=O)Cc2ccccc2)cc1 returned Sfp PPTase inh 8.9%, VP16 counter 7.08µM*, PINK1 modulator 2.4%, RORgamma inh 8.91µM* and ClpP mod 1.4%.
Screening N#CC1=C2SCN(c3ccccc3)CN2C(=O)CC1c1cccs1 (stereo not drawn) returned Sfp PPTase inh 0.794µM*, Epigenetic derep 1.0%, VP16 counter -6.5%, PINK1 modulator 0.3%, RORgamma inh 37.9% and ClpP mod -1.1%.
